Source: PubChem BioAssay
The entries come from a sample that favours hits as a whole.
Cruzain inh noDet = blocks cruzain activity in detergent-free assay; AID 1476; 200,000 compounds, 2.3% hits; Potency, µM, actives largely listed as inhibitors; P25779; purified cruzain, Z-FR-AMC fluorescence, no detergent; note: nearly all actives have a fitted effect of over 40% in size
Target sequence (P25779 123-467 limits assumed): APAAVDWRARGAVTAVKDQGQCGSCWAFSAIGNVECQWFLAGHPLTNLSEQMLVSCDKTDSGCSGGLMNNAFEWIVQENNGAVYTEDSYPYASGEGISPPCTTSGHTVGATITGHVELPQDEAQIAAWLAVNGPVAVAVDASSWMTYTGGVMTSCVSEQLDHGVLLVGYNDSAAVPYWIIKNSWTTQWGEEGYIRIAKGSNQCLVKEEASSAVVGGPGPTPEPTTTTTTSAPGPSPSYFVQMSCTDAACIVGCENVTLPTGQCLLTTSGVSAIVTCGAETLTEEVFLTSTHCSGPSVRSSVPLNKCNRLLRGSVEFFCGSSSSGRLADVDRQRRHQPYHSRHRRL
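Detergent-free condition (0.00005% Triton X-100) in acetate buffer pH 5.5 with DTT. 1.5 nM enzyme and compound were pre-mixed 15 min, then 2 uM Z-FR-AMC substrate added; reaction progress from fluorescence change between first and third reads (60 s).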
NS1 inh = inhibitors of influenza NS1 protein function | Potency, µM (series often up to 46.1 µM) | 270,000 compounds, 0.4% hits | AID 2326; calls by dose curve; note: actives are rising curves; nearly all actives have a fitted effect of over 50% in size
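Growth recovery, yeast-based: influenza A NS1 expressed in S. cerevisiae causes slow growth, and suppressors are detected by OD600. The parent strain without NS1 is used as positive control.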
Cruzain inh Det = blocks cruzain activity in presence of Triton detergent; P25779; purified cruzain, Z-FR-AMC fluorescence, 0.01% Triton; Potency, µM, usual class: inhibitors; 200,000 compounds, 0.43% hits; note: nearly all actives have a fitted effect of over 40% in size
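Steps: dispense cruzain (1.5 nM final) in acetate buffer pH 5.5 with DTT and 0.01% Triton X-100; pin-transfer compounds; incubate 15 min RT; add Z-FR-AMC (2 uM final); read fluorescence every 30 s, using the 60 s intensity change.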
Each line names hits and unclear results; the compound was inactive in the other large screens. Unless noted, calls come from the whole dose curve; as a rule, active = well fitted curve in the direction sought with a large enough effect; inconclusive = small, poorly fitted or top-dose-only effect, or another doubt; inactive = no such curve, though single readings can be large; an effect the other way counts as inactive or inconclusive.

O=C(NCc1ccccc1)C(c1ccc(F)cc1)N(Cc1ccc2c(c1)OCO2)C(=O)Cn1nnc(-c2cccs2)n1 (stereo not given)	Cruzain inh noDet 13µM
CC(=O)c1ccc(NC(=O)c2ccc3c(c2)N(Cc2cccc(Cl)c2)C(=O)c2ccccc2S3(=O)=O)cc1	Cruzain inh noDet 10µM (no result: NS1 inh)
COc1cc(OC)c(NC(=O)N2CC=C(c3c[nH]c4ccccc34)CC2)cc1Cl	Cruzain inh noDet 20µM (no result: NS1 inh)
CCOC(=O)c1c(NC(=O)c2cc3n(n2)C(C(F)(F)F)CC(c2ccccc2)N3)sc(C)c1C (stereo not given)	Cruzain inh noDet 15.8µM
O=c1cc(Cl)[nH]c(=O)n1Cc1ccccc1	none (no result: Cruzain inh noDet, Cruzain inh Det)
Cc1ccc(NC(=O)Cc2coc3c(C)c(C)ccc23)c(C)c1	none (no result: NS1 inh)
O=C(NCCSc1c(-c2ccc(Br)cc2)[nH]c2ccccc12)c1ccc(S(=O)(=O)N2CCOCC2)cc1	Cruzain inh noDet inconclusive (no result: NS1 inh)
O=S(=O)(c1cccc2ccccc12)N1CCN(c2ccc(Cl)c(Cl)c2)CC1	Cruzain inh noDet 20µM (no result: NS1 inh)
COCC(=O)C(C(=O)OC)[C@H](CCc1ccccc1)NC(=O)OC (stereo not given in full)	none (no result: NS1 inh)
COc1ccc(N=Cc2nc(-c3ccccc3)oc2OC(C)=O)cc1	none (no result: Cruzain inh noDet, Cruzain inh Det)
Nc1nc(Nc2ccc(Cl)cc2)nc2ccccc12	Cruzain inh noDet 10µM, Cruzain inh Det 28.2µM
CC(=O)NC(NC(=S)Nc1ccc(S(N)(=O)=O)cc1)C(Cl)(Cl)Cl (stereo not given)	none (no result: Cruzain inh noDet, Cruzain inh Det)
O=c1[nH]c(-c2ccc(Cl)cc2)nc2c1cnn2-c1ccccc1	Cruzain inh noDet 25.1µM
CCC(=O)Nc1nonc1-c1nc2ccccc2n1Cc1ccccc1	none
COc1ccc(C2CC(c3ccccc3)=NN2C(=O)COC(=O)c2ccc(Cl)nc2)cc1 (stereo not given)	none
CC(C)Cn1nnnc1S(=O)(=O)CCc1ccccc1	none (no result: NS1 inh)
CCCCc1ccc(C2C(C#N)=C(N)SC(N)=C2C#N)s1	Cruzain inh noDet 31.6µM, Cruzain inh Det inconclusive
CCCCCCCCCCCCC/C=C\[C@@H](O)[C@@H](N)CO	none (no result: NS1 inh)
O=C(Nc1ccccc1)c1cc2ccccc2o1	none
CCC(C)c1ccc(OCCn2cc(/C=N/NC(=O)CSc3nnc(C)s3)c3ccccc32)cc1 (stereo not given)	Cruzain inh noDet 3.98µM
COc1ccc(Cc2ccc3[nH]c(=O)cc(C)c3c2)cc1S(=O)(=O)O	none
CCCSc1nc2c(cnn2-c2ccc(Cl)cc2)c(=O)[nH]1	Cruzain inh noDet 10µM
COc1ccc(-n2ccnc(NCc3cccs3)c2=O)cc1	none (no result: NS1 inh)
COc1ccccc1N1CCN(C[C@@H](C(=O)NC(C)(C)C)c2ccccc2)CC1	none (no result: NS1 inh)
Cc1ccc(NC(=O)Cn2c(/C=C/c3ccccc3)nc3ccccc32)cc1C	Cruzain inh noDet 15.8µM
C=CCN=C1NN=C(c2cc(C)n(CC=C)c2C)CS1	Cruzain inh noDet 25µM
CC(=O)c1cccc(Nc2ncnc3c2cnn3-c2cccc(Cl)c2)c1	none (no result: NS1 inh)
COC(=O)[C@H]1C[C@@H]2CC[C@@H](O)C[C@@H]2N1Cc1c(F)cccc1Cl	none (no result: NS1 inh)
COc1ccc(-c2noc(-c3ccc(NC(C)c4ccccc4)c([N+](=O)[O-])c3)n2)cc1OC (stereo not given)	Cruzain inh noDet 12.6µM (no result: NS1 inh)
O=C(N/C(=C/c1ccc([N+](=O)[O-])cc1)C(=O)N1CCCC1)c1ccccc1	none (no result: Cruzain inh noDet, Cruzain inh Det)
CCc1ccc(N=C2NC(=O)/C(=C/c3ccc(OCC(=O)O)cc3)S2)cc1	none (no result: Cruzain inh noDet, Cruzain inh Det)
Cc1nnc(S(=O)(=O)c2ccc(N=Nc3c(N)nc(N)nc3N)cc2)s1	none
Cc1ccc2c(CC(=O)Nc3ccc(N4CCN(C)CC4)cc3C)coc2c1	Cruzain inh noDet 25.1µM
CC(C)c1ccc(S(=O)(=O)/N=C2/C=C(Sc3ncn[nH]3)C(=O)c3ccccc32)cc1	Cruzain inh noDet 13µM
CC1=CN2C(=N)/C(=C/c3ccco3)C(=O)N=C2S1	none
Cc1c(CC(C)(C)C(=O)O)n(Cc2ccc(Cl)cc2)c2ccc(F)cc12	none (no result: NS1 inh)
N#Cc1cccc(NC(=O)N2CC3(CCN(C(=O)c4ccco4)CC3)C2)c1	none (no result: NS1 inh)
COc1ccccc1NC(=O)CSc1nc2nccnc2c(=O)n1CCc1c[nH]c2ccccc12	none (no result: NS1 inh)
NC(=O)c1ccc(-n2nnnc2SCC(=O)Nc2ccccc2)cc1	none (no result: Cruzain inh noDet, Cruzain inh Det)
Cc1ccc(C)c(Cn2c(-c3cccs3)nc3ccccc32)c1	none (no result: NS1 inh)
COc1ccc(C2CC(c3ccccc3OC(C)=O)=NN2C(=O)/C=C/c2ccccc2)cc1 (stereo not given)	none
N[C@@H](CP(=O)(O)O)C(=O)O	none
Nc1ncnc2c1nc(Br)n2C1O[C@H]2COP(=O)(O)O[C@@H]2C1O (stereo not given in full)	none
Cc1ccc(C)c(NC(=O)N2CC=C(c3c[nH]c4ccccc34)CC2)c1	none (no result: NS1 inh)
